S2 tox: cell viability loss in ATXN counter-screen; AID 651635; Potency, µM (titrated, usually from 56.7 µM), most hits filed as cytotoxic; actives 0.49% (n = 400,000); S2 cells (HEK-293 line with an ATXN2-luciferase reporter) viability, CellTiter-Fluor protease fluorescence, 24 h; further: nearly all actives have a fitted effect of over 40% in size
HT1080-NT tox: kills 2HG-producing HT-1080-NT fibrosarcoma cells | actives 1.6% (n = 360,000) | Potency, µM (titrated, usually from 46.1 µM), most hits filed as cytotoxic | HT-1080-NT fibrosarcoma viability, CellTiter-Glo ATP luminescence, 48 h;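 further: NT is the 2HG producing partner of a matched IDH1 knockdown line; nearly all actives have a fitted effect of over 55% in size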
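Compounds were tested in concentration-response format on HT-1080-NT cells for 48 hours at 37 degrees C. Cell viability came from CellTiter-Glo luminescence; curves were classified by r2, response magnitude and activity.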
HepG2 tox-1: counter-screen for TGF-b inhibitors: cytotoxicity in HepG2 cells; HepG2 CAGA-GFP viability, ATP luminescence, 18 h; Potency, µM (top dose mostly 46.1 µM), hits mostly cytotoxic; actives 0.76% (n = 410,000); AID 588856
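CellTiter-Glo luminescence gave cytotoxicity after 18 hours at 37 degrees C. The cells were HepG2 CAGA-GFP in 1% FBS DMEM, stimulated with 500 pg/mL TGF-beta after compound addition. %Activity was normalised to no-cell wells (complete cell-killing) and DMSO (no toxicity), and curves were fitted and classified.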
ATXN2 expr inh: inhibitors of ATXN2 expression. Potency, µM (highest dose often 57 µM), hits mostly inhibitors. HEK-293 ATXN2-luciferase reporter, luminescence, 24 h. AID 1745845. actives 0.72% (n = 360,000); further: nearly all actives have a fitted effect of over 55% in size
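qHTS (up to 57 uM final) was run with 24 h compound exposure of reporter cells at 37 °C. Each well was multiplexed: SteadyGlo luminescence measured ATXN2-luciferase expression after a fluorogenic Gly-Phe-AFC viability readout (25 uM final).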
TGFb SMAD3 inh: TGF-b pathway inhibition. actives 1.2% (n = 410,000). HepG2 CAGA-GFP TGF-b/SMAD3 reporter, GFP fluorescence, 18 h; TGF-beta stimulated, 500 pg/mL final. Potency, µM (highest dose often 46.1 µM), usual class: inhibitors; further: nearly all actives have a fitted effect of over 65% in size
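HEPG2 CAGA-GFP, 1000 cells/well; 2 h settle, 37 C; cpd via pin tool; TGF-b 500 pg/mL final; 18 h, 37 C; GFP imaging ex488/em500-530; %Activity normalised to -TGF-b and +DMSO controls; CRC fit, curve class.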
HT1080 IDH1KD tx: kills HT-1080 cells with IDH1 knockdown; HT-1080 IDH1 knockdown viability, ATP luminescence, 48 h; Potency, µM (titrated, usually from 46.1 µM), actives largely listed as cytotoxic; actives 2% (n = 360,000)
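Cytotoxicity counter-line: IDH1KD HT-1080, 48 h, CellTiter-Glo. Curves classed by r2, magnitude and activity.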
TGFb confirm: confirmation of TGF-b signaling inhibitors in HepG2 reporter cells. shares compounds with TGFb SMAD3 inh. HepG2 CAGA-GFP TGF-b reporter, GFP fluorescence, 18 h; cells stimulated with TGF-beta, 500 pg/mL. Potency, µM (series often up to 46.1 µM), actives largely listed as inhibitors. actives 63% (n = 1,600); further: nearly all actives have a fitted effect of over 65% in size
HepG2 tox-2: toxic to HepG2 cells in TGF-b counterscreen; shares compounds with TGFb SMAD3 inh; HepG2 CAGA-GFP viability, ATP luminescence, 18 h; cells stimulated with TGF-beta, 500 pg/mL; Potency, µM (top dose mostly 46.1 µM), usual class: inhibitors; actives 27% (n = 1,600); AID 720535; further: nearly all actives have a fitted effect of over 70% in size
CCL64 TGFb inh: orthogonal confirmation of TGF-b inhibitors in CCL64 cells | shares compounds with TGFb SMAD3 inh | CCL64 CAGA-GFP reporter, TGF-b stimulated, GFP fluorescence, 18 h | Potency, µM (doses to about 46.1 µM), hits mostly inhibitors | actives 41% (n = 1,600) | AID 720536; further: nearly all actives have a fitted effect of over 65% in size
COP TGFb inh: blocks TGF-b signaling in HepG2 COP reporter; shares compounds with TGFb SMAD3 inh; HepG2 COP-GFP TGF-b reporter, GFP fluorescence, 18 h; cells stimulated by added recombinant TGF-beta; Potency, µM (highest dose often 46.1 µM), hits mostly inhibitors; actives 3% (n = 1,600); AID 720537; further: nearly all actives have a fitted effect of over 70% in size
Large screens that a line does not name were inactive (follow-up assays come after a bar, where shown). Sampled rows, rich in hits. Any-hit rate of the full collection: about 3.8%. The call rests on the fitted dose curve; in most records, active means well fitted curve in the direction sought with a large enough effect; inconclusive means small, poorly fitted or top-dose-only effect, or another doubt; inactive means no such curve, though single readings can be large; an effect the other way counts as inactive or inconclusive.

Cc1cccc(CN2CCCC(C(=O)c3ccc4c5c(cccc35)CC4)C2)n1 (stereo not given)	HT1080-NT tox inconclusive, TGFb SMAD3 inh 10µM, HT1080 IDH1KD tx inconclusive | TGFb confirm inconclusive | HepG2 tox-2 inconclusive | CCL64 TGFb inh inconclusive | COP TGFb inh inactive
NC(=O)c1sc(-c2ccsc2)cc1NS(=O)(=O)c1ccc(C(F)(F)F)cc1	TGFb SMAD3 inh inconclusive | TGFb confirm 23.1µM | HepG2 tox-2 inconclusive | CCL64 TGFb inh inconclusive | COP TGFb inh inactive
O=C(C1=C[C@@H](c2ccc(C(F)(F)F)cc2)C[C@@H](OCc2ccc(CO)cc2)O1)N1CCN(Cc2ccccc2)CC1	S2 tox inconclusive, ATXN2 expr inh inconclusive, TGFb SMAD3 inh 14.1µM | TGFb confirm 18.4µM | HepG2 tox-2 inactive | CCL64 TGFb inh inconclusive | COP TGFb inh inactive
C/C=C1\COC(C(=O)NCc2ccccc2)(C(F)(F)F)C=C1C=C1CCCCC1 (stereo not given)	TGFb SMAD3 inh 11.2µM | TGFb confirm inconclusive | HepG2 tox-2 inactive | CCL64 TGFb inh inconclusive | COP TGFb inh inactive
COc1cccc(Cl)c1NC(=O)N1CCN(c2cc(C)nc3ccccc23)CC1	S2 tox inconclusive, ATXN2 expr inh inconclusive, TGFb SMAD3 inh 13µM, HT1080 IDH1KD tx inconclusive | TGFb confirm inactive | HepG2 tox-2 inconclusive | CCL64 TGFb inh inconclusive | COP TGFb inh inactive
CN1CCN(C(=O)C2=C[C@@H](c3ccc(C(F)(F)F)cc3)C[C@@H](OCc3ccc(CO)cc3)O2)CC1	none
Cc1cc(N2CCOCC2)nc(NCc2ccccc2)n1	TGFb SMAD3 inh 10µM | TGFb confirm 15µM | HepG2 tox-2 inactive | CCL64 TGFb inh inconclusive | COP TGFb inh inactive
C/C(=N\NC(=O)C1CC1(c1ccccc1)c1ccccc1)c1cccc([N+](=O)[O-])c1 (stereo not given)	none
COc1ccc(CCNC(=O)c2ccc(-c3ccc([N+](=O)[O-])cc3Cl)o2)cc1OC	TGFb SMAD3 inh 10µM | TGFb confirm 21µM | HepG2 tox-2 inconclusive | CCL64 TGFb inh 9.2µM | COP TGFb inh inactive
CC(C)(C)c1ccc(Cn2cnc3c(cnn3C(C)(C)C)c2=O)cc1	none (no result: S2 tox, HT1080-NT tox, ATXN2 expr inh, HT1080 IDH1KD tx)
CCc1ccccc1NC(=S)/N=C(\N)Nc1nc(C)c2cc(C)ccc2n1	S2 tox inconclusive, TGFb SMAD3 inh inconclusive | TGFb confirm 4.1µM | HepG2 tox-2 inactive | CCL64 TGFb inh inconclusive | COP TGFb inh inactive
O=C(Nc1nc2c(F)cccc2s1)c1ccc(S(=O)(=O)N2CCCc3ccccc32)cc1	none (no result: HT1080-NT tox, HT1080 IDH1KD tx)
CC(=O)N1CCCC(c2cc(C(=O)Nc3ccccc3)no2)C1 (stereo not given)	ATXN2 expr inh inconclusive
CCN(CC(=O)NCc1ccc(Cl)cc1)S(=O)(=O)c1ccc(F)cc1	none
COc1ccc(C(=O)N(Cc2ccc(C(C)C)cc2)C2CCS(=O)(=O)C2)cc1 (stereo not given)	none (no result: HT1080-NT tox, HT1080 IDH1KD tx)

Screening results: PubChem BioAssay, National Center for Advancing Translational Sciences (NCATS)
